Data taken from the supplement of paper PMC6555819.

system: VDR:RXRa (NR concentration 270 nM, RXRa partner concentration 90 nM); assay: PBM binding z-score (relative to random genomic background probes); higher = stronger binding; sequences stand for … in GC…GCGATTGACAGCGTAGAATGAAGG
Method: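 Protein-binding microarray (Agilent 4x180K custom design, double-stranded 60-nt probes: 5' GC cap, 34-nt variable region, 24-nt constant primer region; full probe sequence given). Purified or IVT nuclear receptor:RXRα heterodimers (3:1 NR:RXRα, mostly 270:90 nM) or homodimers were incubated for 1 h in PBS with 2% milk and no ligand, then detected with Alexa488 antibodies. Fluorescence from o1-orientation probes (~5 replicates averaged) was converted to z-scores against 500 random hg19 background probes. Variable regions are seed direct-repeat (DR0–DR5) sites, all their single-nucleotide variants and half-site ablations.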

Sequence	PBM binding z-score
CCTACTGGGCCAAAGAGGTCATTGATGCCGATAA	5.68
TGTCAAAGGTCAAAGGTAACGTAAGTATCCACAC	6.2
CCGAGTTGGTCAAGGTCACACACGCTATAGGTAC	4.7
CTATGTAGGTTAGGGGGGTCATTCAGTTTGAAAG	7.68
CCTAGTTGTTCAGGAGGTCACACACCGGATATGA	3.9
TGTCAACGTTCAAAGGTAACGTAAGTATCCACAC	0.617
CCTACTGGGCCATTCAGAGGTCAATGATCATATG	3.4
ACTTACGGGTCTACGAGGTTATAGCACGCGTATA	2.83
ACTCGGAGGACAAAGGTCAGGGCTACGCCAGTGA	3.43
CGTCAAAGGTCAAGGTAACGTAACAGAAAGCAGC	5.13
TTACCAAGGTCAAAGGTCGTTGATGCACGCCTTG	6.42
TTGCCTAGGTCATTGGGCCAGTATAGTACGCATC	2.27
AGAATGAGGTCATTAAGATCAGGGAATTGCGGTC	5.8
GATACAGGGTCAGCTACAGGCCAGAGTATGGAAA	2.55
TGTCAAAGTTCAAAGGTTACGTAAGTATCCACAC	6.4
GATACAGGGTCAAGGTCAGAGTACGCGTATTGAT	5.53
TAGCCTAGGTCATGCGGCCCAGTATAGTGTCGGC	1.77
ATATGTAGGTTAAGCGTCATTCAGGTTGGTTCGC	0.888
CCTTAGGGGTCAAGGTTATAGCACGGGTGGTACG	6.11
AGTCAAAGGTCATCTAGGTAACGTAAGATATGCT	6.04

Sequence	PBM binding z-score
TAGCCTAGGGCATTCAGGGGCCAGTATAGAAAGC	-0.213
TAGCCGAGGTCATTCAGGGGCCAGTATAGAAAGC	5.89
TCTCGGAGGACACCAAAGGTCAGAGCTCGACATC	3.38
CGTCAAAGGTCAAGGTCAGTGAAAGAGACTCGAA	5.77
AGAATGAGATTACCAAAGATCAGGGAAACGCTTG	-0.0977
ATATGTAGTTTATCGGGTCATTCAGTTTGCGCAT	5.19
AGAATGAGGTCAAGATCAGGGAAACAGAATACAT	4.93
CAAACTAGGTCAAGGTCTAAGTCGGTTTGTGCCA	1.95
ATCGAAAGGTCGACGCGGTGAGTATACACCGTTT	3.04
AATACAGGGTAACTAGGCCAGAGTAGGTACGAAT	0.199
CCGACTGGGGCAAGGTCACCATAACGCACAGCCA	3.26
TCTTGTAGATCAACAGGAGGTTAATAAAGATCGA	0.648
TAGCCTAGTTCATTCAGGGGCCAGTATAGAAAGC	2
CCTCGGAGGACAACAGGAGGTCATAGCTGCCAGA	3.57
AATACAGGGTGACTAGGCCAGAGTAGGTACGAAT	0.257
CTATGTAGGTTAAGGGAGTCATTCAGTTTGAAAG	1.94
CGAACAAGGTCACCAGGACAGTGAAGAGGTTGGA	4.8
CCGAGGAGGTTACGAGGGGGCATTCAGTGCGAAT	6.29
CCTTACGGGTCCCTCCAGGTTATAGCATCGGAGT	0.0642
CCTACTGGGCCAAAAAGGTCATTGATGCCGATAA	4.83
